Test results from PubChem BioAssay.
Calls of active or inactive are those of the source.

Legend:
[1] = A549 cell viability effects, profiling panel, calcein-AM fluorescence, 48 h, basal (AID 1162); details: higher = more signal
[2] = adipocyte viability effects, profiling panel, cell-based, 3T3-L1 adipocytes, calcein-AM fluorescence, 48 h, basal (AID 1163); details: 3T3-L1 adipocytes viability, higher = more signal
[3] = HepG2 cell viability effects, profiling panel, calcein-AM fluorescence, 48 h, basal (AID 1164); details: higher = more signal
[4] = MM1S cell viability effects, profiling panel, calcein-AM fluorescence, 48 h, basal (AID 1165); details: higher = more signal;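 also: viability of MM1S multiple myeloma cells under basal unstimulated conditions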
[5] = basal RPMI8226 viability, no added stimulus, profiling panel, cell-based, calcein-AM fluorescence, 48 h, PK04 Diversity Set (AID 1166); details: RPMI8226 myeloma viability, higher = more signal;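 also: cells grown under basal conditions without added stimulus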
[6] = basal HepG2 mitochondrial membrane potential changes, profiling panel, cell-based, JC-1 fluorescence, 24 h, 100 nL compound (AID 1167); details: higher = more signal
[7] = basal 3T3-L1 adipocyte mitochondrial potential changes, profiling panel, cell-based, JC-1 fluorescence, 3T3-L1 adipocytes, 24 h, 100 nL compound (AID 1168); details: JC-1 mitochondrial fluorescence, higher = more signal, called active from +8 up or from −8 down
[8] = basal RPMI8226 mitochondrial membrane potential changes, profiling panel, cell-based, JC-1 fluorescence, 24 h, 100 nL compound (AID 1169); details: RPMI8226 myeloma, JC-1 mitochondrial potential fluorescence, higher = more signal
[9] = basal MM1S mitochondrial membrane potential changes, profiling panel, cell-based, JC-1 fluorescence, 24 h, 100 nL compound (AID 1170); details: higher = more signal
[10] = A549 lung cancer cell viability effects, profiling panel, resazurin fluorescence, 24 h, PK04 Diversity Set (AID 1171); details: higher = more signal, called active from +8 up or from −8 down
Also: test concentration not given here.

Row | Structure (SMILES) | z-score [1] | z-score [2] | z-score [3] | z-score [4] | z-score [5] | z-score [6] | z-score [7] | z-score [8] | z-score [9] | z-score [10]
1 | C=CCC(OC(C)=O)[C@@H]1[C@@H](N(Cc2cccc3ccccc23)C(=O)c2ccc(-c3ccccc3)cc2)c2cc(OCCCO)ccc2N1C(=O)Cc1ccc2ccccc2c1 (stereo not given in full) | -0.217 | 0.153 | 0.581 | -1.54 | -0.729 | 1.9 | -0.407 (inactive) | -0.342 | 0.164 | 0.706 (inactive)
2 | CC(C)[Si](C#CCCc1ccccc1)(O[C@H](c1ccccc1)c1cn(Cc2ccccc2)nn1)C(C)C | -0.865 | 0.254 | -1.01 | -0.505 | -0.297 | 0.907 | -0.979 (inactive) | -0.631 | -1.08 | 1.43 (inactive)
3 | C=CCOC(=O)[C@H]1[C@@H]2C(=O)O[C@@H](c3ccccc3)[C@@H](c3ccccc3)N2[C@@H](c2ccc(OCCOC(=O)[C@H]3C[C@H]4C(=O)N[C@@H](CC(C)C)C(=O)N4[C@H]3c3ccc(O)cc3)cc2)[C@]12C(=O)Nc1ccccc12 | 0.0118 | -0.382 | 0.414 | 0.178 | 0.34 | -1.78 | 1.05 (inactive) | -0.485 | -1.19 | 1.96 (inactive)
4 | Cc1ccc(S[C@]2(C(=O)NC3CC3)CC(=O)N(C(C)C)[C@@H]2c2ccc(CO)cc2I)cc1 | 1.22 | 1.07 | -0.722 | -2.31 | -2.82 | 2.11 | -0.578 (inactive) | -0.114 | -2.21 | 0.954 (inactive)
5 | C[C@@H]1ON(c2ccccc2)[C@H](c2ccccc2)[C@H]1C(=O)O | -0.0985 | 0.375 | -0.374 | -0.655 | 0.0402 | -0.246 | -0.212 (inactive) | -0.0601 | -0.599 | -0.236 (inactive)
6 | CCCCC(O)C1C=CC2C(=O)N(c3ccccc3)C(=O)C2N1Nc1ccccc1 (stereo not given) | 0.645 | -1.91 | -0.371 | 0.225 | -0.374 | -1.43 | 0.466 (inactive) | -0.241 | 0.0498 | 0.134 (inactive)
7 | [N-]=[N+]=Nc1ccccc1C[C@@]1(C(=O)NCC(O)CO)N=C(c2ccc(OCCCO)cc2)O[C@@H]1c1ccccc1 (stereo not given in full) | 0.378 | -0.326 | 0.75 | -0.39 | -0.342 | 0.582 | -0.186 (inactive) | -1.2 | -0.145 | -0.235 (inactive)
8 | C=CC[C@@]1(C(=O)OC)N=C(c2ccc(OCCCO)cc2)O[C@@H]1c1ccccc1N=[N+]=[N-] | -1.28 | 1.02 | -0.361 | -0.473 | -3.03 | 1 | 0.645 (inactive) | -0.983 | 0.0955 | -1 (inactive)
9 | COc1ccc(C(O)C2C=CC3C(=O)NC(=O)C3N2Nc2ccc(Cl)cc2Cl)c2ccccc12 (stereo not given) | -1.88 | 0.0133 | -2.36 | -3.8 | -3.99 | -3.88 | 0.564 (inactive) | -1.1 | 0.533 | -1.29 (inactive)
10 | COC(=O)[C@@]1(Cc2ccc(OC)cc2)[C@H]2c3cc(C(=O)N4CCCC4)n(Cc4c(CO)[nH]cc(C)c4=O)c3C[C@H]2CN1C(=O)c1ccccc1 | -0.37 | 0.454 | 0.375 | -0.206 | 0.501 | 2.94 | 0.926 (inactive) | 0.166 | -1.19 | 0.582 (inactive)
11 | COc1ccc(C(=O)Nc2ccc(CN3C(=O)[C@@]4(O[C@@H](CCn5cc(CCO)nn5)[C@H]([Si](C)(C)c5ccc(OC)cc5)[C@H]4C)c4ccccc43)cc2)cc1 | -0.883 | -0.319 | -3.14 | -2.68 | -4.27 | -1.29 | -0.201 (inactive) | -0.913 | -2.22 | -3.31 (inactive)
12 | COc1ccc(C(O)C2C=CC3C(=O)N(c4ccccc4)C(=O)C3N2Nc2ccc([N+](=O)[O-])cc2)c2ccccc12 (stereo not given) | -0.826 | -1.07 | -0.39 | -0.517 | -0.54 | -2.27 | -1.08 (inactive) | -0.344 | -1.32 | 0.604 (inactive)
13 | [N-]=[N+]=Nc1ccccc1[C@@H]1OC(c2ccc(OCCCO)cc2)=N[C@]1(Cc1ccccc1)C(=O)NCCN1CCOCC1 | -0.975 | 1.29 | -0.876 | -2.37 | -4.18 | 0.153 | -0.0447 (inactive) | -1.26 | -0.469 | -0.908 (inactive)
14 | CO[C@H]1O[C@H](CO)[C@@H](OC(=O)Nc2ccccc2-c2ccccc2)[C@H](OC(=O)Nc2ccccc2)[C@H]1OC(=O)Nc1ccccc1 | -1.66 | 1.29 | -1.74 | -2.76 | -3.36 | -0.216 | 0.877 (inactive) | -0.747 | -0.558 | -3.34 (inactive)
15 | C=CC1c2cc(O)c(OC)cc2CCN1C (stereo not given) | -1.24 | 0.281 | 0.0372 | 0.121 | 0.212 | -1.17 | -0.82 (inactive) | 0.222 | -0.67 | -0.535 (inactive)
16 | COC(=O)[C@@]1(Cc2ccc(F)cc2)[C@H]2c3cc(C(=O)N4CCCC4)n(Cc4ccccn4)c3C[C@H]2CN1C(=O)c1ccccc1 | -0.94 | -0.0559 | -0.347 | -0.333 | -2 | 1.51 | -0.474 (inactive) | -0.116 | -1.65 | -1.75 (inactive)
17 | C=CCNC(=O)[C@H]1[C@@H]2C(=O)O[C@@H](c3ccccc3)[C@@H](c3ccccc3)N2[C@@H](c2ccccc2OCCO)[C@]12C(=O)N(C(=O)OCCOC)c1ccc(C#Cc3ccc(OC)cc3)cc12 | 0.005 | -0.182 | 0.0823 | -1.05 | -1.15 | 0.421 | 3.69 (inactive) | -0.981 | -1.13 | -0.958 (inactive)
18 | CN1C(=O)[C@@H]2[C@@H](CC(COc3ccccc3)=C3[C@@H](CCc4ccccc4)OB(O)C[C@@H]32)C1=O | 0.231 | -0.477 | -1.14 | -2.31 | -0.802 | -1.62 | -0.0562 (inactive) | 0.122 | -0.904 | -0.453 (inactive)
19 | COCCOC(=O)N1C(=O)[C@@]2(c3cc(C#CCC(C(=O)OC)C(=O)OC)ccc31)[C@H](c1ccc(O)cc1)N1[C@H](c3ccccc3)[C@H](c3ccccc3)OC(=O)[C@H]1[C@@H]2C(=O)Nc1nc2ccccc2s1 | -0.451 | 0.982 | -0.0867 | 0.121 | -0.6 | -1.18 | -1.98 (inactive) | -0.164 | 0.0358 | 0.066 (inactive)
20 | O=C1C[C@@](C(=O)NC2CC2)(c2ccc([N+](=O)[O-])cc2)[C@@H](c2ccc(CO)cc2)N1C1CCCCC1 | 1.91 | 1.24 | -0.0212 | -0.177 | -1.3 | 1.28 | 0.0821 (inactive) | -0.00601 | -1.18 | 1.04 (inactive)
21 | CC(C)C(O)C1C=CC2C(=O)NC(=O)C2N1Nc1ccccn1 (stereo not given) | -0.188 | 0.258 | 0.0775 | 0.253 | 0.11 | 0.119 | -1.28 (inactive) | 0.231 | -0.0451 | -1.05 (inactive)
22 | COc1cc(CO)cc(I)c1O[C@H]1C=C(C(=O)NCCO)C[C@@H](NC2CCCCCC2)[C@@H]1O | -0.226 | -0.174 | 0.806 | -3.23 | -0.334 | 1.09 | 0.426 (inactive) | -0.441 | -3.21 | 0.406 (inactive)
23 | COC(=O)C(CC#Cc1ccc2c(c1)[C@]1(C(=O)N2)[C@H](c2ccc(OCCO)cc2)N2[C@H](c3ccccc3)[C@H](c3ccccc3)OC(=O)[C@H]2[C@@H]1C(=O)N1CCCCCCC1)C(=O)OC | 0.996 | 0.915 | 0.846 | 0.491 | -1.88 | -0.386 | -1.82 (inactive) | -1.08 | -1.36 | -0.387 (inactive)
24 | CC(C)C(=C=CC[C@H](O)c1ccccc1OCCO)C[C@H](O)c1cc(Cl)cc(Cl)c1O | 0.884 | 0.271 | 0.601 | -3.42 | -3.2 | -1.1 | 0.427 (inactive) | -0.788 | -1.07 | -0.0216 (inactive)
25 | Cc1ccc(S[C@]2(C(=O)NCCCN(C)C)CC(=O)N(C3Cc4ccccc4C3)[C@@H]2c2ccc(CO)cc2I)cc1 | 0.691 | -0.749 | -0.563 | -2.64 | -2.5 | -0.188 | -1.28 (inactive) | -0.201 | -1.09 | 0.471 (inactive)
26 | COc1cc(OC)c(C(O)C2C=CC3C(=O)N(c4ccccc4)C(=O)C3N2Nc2ccc(C(C)C)cc2)cc1Br (stereo not given) | 2.48 | -1.15 | 1.49 | -0.534 | -0.203 | -0.115 | -0.171 (inactive) | -0.126 | -0.66 | -0.101 (inactive)
27 | O=C1O[C@@H](c2ccccc2)[C@@H](c2ccccc2)N2[C@@H](c3ccc(OCCO)cc3)[C@]3(C(=O)Nc4ccc(C#CCCO)cc43)[C@@H](C(=O)O)[C@H]12 | 1.35 | -0.997 | 0.831 | 0.942 | 0.926 | -0.498 | -0.382 (inactive) | 0.284 | -0.811 | -0.384 (inactive)
28 | CCCCCC1=C2CNC(Cc3ccccc3)(C(=O)OC)C=C2C(C)C1=O (stereo not given) | -1.33 | 0.598 | -1.14 | -2.69 | -3.65 | 1.14 | -1.55 (inactive) | -0.608 | -0.32 | -0.605 (inactive)
